From PubChem
Shown are actives, neighbours in structure and some others; about 8.1% of the full set was active somewhere.
ELG1 repair inh: qHTS screen for small molecules that inhibit ELG1-dependent DNA repair in human embryonic kidney (HEK293T) cells expressing luciferase-tagged ELG1; HEK293T ELG1-luciferase reporter, luminescence, 16 h; DNA damage induced by 5-fluorouridine; AID 504467, 2011; Potency, µM (series often up to 46.1 µM), for the others: top-dose activity change, negative = inhibition, hits mostly inhibitors; hit rate 2.3% among 330,000; note: % is set by controls: 0 for no effect and ±100 for the full control effect; nearly all actives have a fitted effect of over 55% in size
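Quantitative HTS, concentration-response format. 2,000 cells/well co-treated with 5-fluorouridine and compound, 16 hr in 5% CO2 at 37 °C; ONE-Glo luminescence read after 30 min.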
SW480 rereplic: A quantitative high throughput screen for small molecules that induce DNA re-replication in SW480 colon adenocarcinoma cells. SW480 DNA re-replication, Hoechst DNA content imaging, 48 h. Potency, µM (series often up to 46.1 µM), inactives show at the top dose re-replication activation, usual class: activators. hit rate 1.8% among 340,000. AID 624297, 2012; note: % of control where 0% means no effect; nearly all actives have a fitted effect of over 55% in size
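Treated cells incubate 48 hr (37 C, 5% CO2), are stained 40 min with Hoechst, and nuclear fluorescence is enumerated; a rise in nuclei with high DNA signal marks re-replication.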
KB-3-1 tox: qHTS assay for MDR1-selective chemotherapeutics: Primary screen using the parental adenocarcinoma cell KB-3-1. KB-3-1 viability, CellTiter-Glo ATP luminescence, 72 h. Potency, µM (titrated, usually from 46.1 µM), hits mostly cytotoxic. hit rate 1.4% among 400,000. AID 1347075, 2019; note: % is set by controls: 0 for no effect and ±100 for the full control effect; nearly all actives have a fitted effect of over 60% in size
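Here the drug-naive KB-3-1 line serves as comparator for MDR sub-line selectivity; cells received compound titrations, 72 h at 37 °C, then CellTiter-Glo readout.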
MCF10A rereplic: A quantitative high throughput screen for small molecules that induce DNA re-replication in MCF 10a normal breast cells. AID 624296, 2012. Potency, µM (doses to about 46.1 µM), for the others: at the top dose activity, positive = re-replication, most hits filed as activators. hit rate 2.9% among 350,000. MCF 10A DNA re-replication, Hoechst nuclear intensity, 48 h; note: % of control where 0% means no effect; nearly all actives have a fitted effect of over 50% in size
KB-V1 cytotox: qHTS assay for MDR1-selective chemotherapeutics: Primary screen using the drug-selected MDR subline cells KB-V1; hit rate 3.4% among 400,000; Potency, µM (highest dose often 46.1 µM), hits mostly cytotoxic; KB-V1 MDR cells viability, CellTiter-Glo, 72 h; note: % is set by controls: 0 for no effect and ±100 for the full control effect; nearly all actives have a fitted effect of over 60% in size
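KB-V1 cells (P-gp-expressing MDR subline of KB-3-1) in phenol-red-free DMEM with 10% FBS were exposed to library compounds over a concentration series for 72 h at 37 degrees C. Viability read by CellTiter-Glo luminescence; concentration-effect curves fitted after normalization.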
Numbers without * were called inactive; i = inactive; ? = inconclusive; / = no result given; [ ] = remark or other dose. Calls come from the whole dose curve; as a rule, active = well fitted curve in the direction sought with a large enough effect; inconclusive = small, poorly fitted or top-dose-only effect, or another doubt; inactive = no such curve, though single readings can be large; an effect the other way counts as inactive or inconclusive. Potency is the fitted concentration of half-maximal effect.

SMILES	ELG1 repair inh	SW480 rereplic	KB-3-1 tox	MCF10A rereplic	KB-V1 cytotox
CCN(C)c1ccc(/C=N\n2nnnc2N)cc1	?	?	5.2µM*	?	2.6µM*
CC(=O)Oc1ccc2c(=O)c(Oc3ccccc3)coc2c1OC(C)=O	-2%	?	?	?	13µM*
COc1cc(OC)cc(-n2nnnc2SCC(=O)Nc2ccc(C(C)=O)cc2)c1	4%	-4%	i	4%	i
O=S(=O)(Nc1ccc2oc3c(c2c1)CCCC3)c1cc(Cl)ccc1Cl	/	/	i	/	i
CN(CC(=O)Nc1cccc(F)c1)CC(=O)NC(c1ccccc1)c1ccccc1	-20%	8%	i	15%	i
COc1ccc(S(=O)(=O)N2CCOCC2)cc1NC(=O)c1cc2c(s1)CCCC2	16µM*	-4%	i	-3%	i
CSc1nnc(-c2sc3cc(C(F)(F)F)cnc3c2-c2ccccn2)n1C	-2%	10%	?	7%	18µM*
COc1cccc(OCCOCC(O)CN2CCN(Cc3ccc(Cl)cc3)CC2)c1 (stereo not drawn)	-26%	-3%	i	?	i
Cn1c(=O)cc(OCC(=O)Nc2ccccn2)c2ccccc21	10%	-3%	i	-6%	i
Cc1nnc(NC(=O)c2cc(-c3ccco3)nc3ccccc23)s1	-5%	/	/	/	/
CNC[C@@H](O)[C@@H](O)[C@H](O)[C@H](O)CO	/	-6%	/	0%	/
CCN(CC)C(=O)CSc1nc2cc3c(cc2c(=O)n1CCCC(=O)NCCc1ccc(OC)c(OC)c1)OCO3	?	-3%	i	-2%	i
C[C@@H]1C(c2cccc(Cl)c2)=NN(c2ccc(Br)cc2)[C@H]1C(=O)N1CCOC1=O	-11%	3.3µM*	i	?	i
Cc1ccc2nccnc2c1	/	/	?	/	16µM*
COc1ccc(CCNc2oc(COc3ccccc3Cl)nc2C#N)cc1OC	23µM*	-1%	i	?	i
COCCN(Cc1cc2cc(C)ccc2nc1Cl)C(=O)Nc1ccccc1OC	21µM*	1%	i	-3%	i
Cc1cc(C(=O)COC(=O)c2ccc3c(c2)NC(=O)CS3)c(C)n1CC1CCCO1 (stereo not drawn)	?	?	i	?	12µM*
Cc1nc(CC(=O)c2c(C)cc(O)cc2O)cs1	?	1%	21µM*	-7%	21µM*
CN(c1ccc(C(=O)Nc2ccc(F)cc2F)cc1)S(=O)(=O)c1ccccc1	15µM*	?	/	?	/
Cn1ccc(NC(=O)c2ccc(Cl)cc2)n1	?	20%	i	-4%	i
O=C(CSc1ncnc2ccccc12)Nc1cc(S(=O)(=O)N2CCCCC2)ccc1Cl	21µM*	17%	i	24%	?
CC(=O)C1CCC2C3CCC4=CC(=O)CCC4(C)C3(F)C(O)CC12C (stereo not drawn)	/	-9%	?	17%	5.2µM*
O=C(Cn1c(CSc2ccccc2)nc2ccccc21)Nc1ccccc1	5%	/	/	/	/
CCN1C(=O)[C@H]2[C@@H](c3ccc(C)cc3)N3C(=O)N(c4cccc(Cl)c4)C(=O)[C@@]3(C)[C@H]2C1=O	22%	-9%	i	22%	i
Cc1ccc2c(c1)N(CC(=O)NCCc1ccccc1)C(=O)CO2	/	/	i	/	i
SMILES	ELG1 repair inh	SW480 rereplic	KB-3-1 tox	MCF10A rereplic	KB-V1 cytotox
Cc1c(C(=O)NCc2ccc(F)cc2)sc(=O)n1Cc1ccc(C(=O)c2ccccc2)cc1	/	/	?	/	10µM*
Cc1cccc(NC(=O)c2cc3n(n2)C(C(F)(F)F)CC(C2CC2)N3)c1C (stereo not drawn)	9%	-4%	i	-7%	i
CCOc1ccc(CN(C)c2ccc(S(=O)(=O)N3CCN(C)CC3)cc2[N+](=O)[O-])cc1OC	1%	-5%	7.3µM*	?	2.3µM*
Cc1c(C(=O)N(C)CCC#N)oc2ccc(S(=O)(=O)N3CC(C)CC(C)C3)cc12 (stereo not drawn)	7.3µM*	-6%	i	9%	i
COc1ccc(C(=O)Oc2c(CN3CCOCC3)cc(Cl)c3cccnc23)cc1	?	?	10µM*	?	?
CCOC(=O)c1c(-c2cccs2)csc1NC(=O)CNCCN1CCOCC1	-10%	/	/	/	/
CCOC(=O)c1ccc2nc(NC(=O)c3ccco3)sc2c1	?	?	i	21µM*	?
CCOC(=O)/C=c1\s/c(=C\c2ccc(C)cc2)c(=O)n1CC(=O)NCc1ccco1	?	?	i	?	?
O=C(Nc1cccc(S(=O)(=O)N2CCOCC2)c1)c1ccc2c(=O)n3c(nc2c1)CCCCC3	12µM*	-6%	i	?	?
COc1ccc(-c2cc(C(=O)OCc3ccccn3)c3ccccc3n2)cc1	?	13µM*	i	?	i
O=C1CC(c2ccccc2)CC(O)=C1C=NCCN1CCNCC1 (stereo not drawn)	-4%	-4%	i	-7%	i
Cc1ccc(C(=O)Oc2ccc(/C=C3\C(=N)N4N=C(N5CCOCC5)SC4=NC3=O)cc2)cc1	?	0%	i	-1%	?
Cc1ccc(-n2c(C)cc(C(=O)COC(=O)c3ccc[nH]c3=O)c2C)cc1	?	-59%	i	-2%	18µM*
CCOc1ccc(C2=Nn3c(nnc3-c3ccc(OC)cc3)SC2)cc1	?	5.8µM*	2.9µM*	?	3.3µM*
CC(=O)OCC1CCCC2=C(C)C(=O)CCC21COC(C)=O (stereo not drawn)	0%	-4%	i	0%	i
COc1cc2c(c(OC)c1OC)-c1ccc(SC)c(=O)cc1C(NC(=O)c1ccccc1)CC2 (stereo not drawn)	/	0.015µM*	0.0092µM*	?	0.73µM*
CN(C)S(=O)(=O)c1ccc(C(=O)Nc2cc(=O)n(C)c(=O)n2C)cc1	4%	-11%	i	6%	i
O=C(Cn1c(=O)c2ccccc2n(CC(=O)Nc2ccc(F)cc2F)c1=O)NCCc1ccccc1	/	/	i	/	i
COCCCNC(=O)C[C@@H]1C[C@@]2(C(=O)OC)CC(C)(C)CC=C2N(Cc2cccc3ccccc23)C1=O	/	/	i	/	?
N#Cc1cnc(SCCc2ccccc2)nc1N	29%	9%	i	9.2µM*	?
Cc1c(C(=O)N2CCOCC2)[nH]c2c1C(=O)CC(c1ccccc1Cl)C2 (stereo not drawn)	-8%	15%	18µM*	12%	?
O=C(N/N=C/c1cc([N+](=O)[O-])ccc1O)Nc1ccccc1	?	?	?	?	i
Cc1nnc(SCC(=O)Nc2cccc(S(N)(=O)=O)c2)n1-c1ccccc1	9%	0%	i	3%	i
Cc1ccc(NS(=O)(=O)c2ccc3c(c2)NC(=O)C(C)C(=O)N3)cc1C (stereo not drawn)	-1%	-2%	i	-3%	i
C/C=C(/CCC1NCCc2c1[nH]c1ccccc21)[Si](C)(C)C (stereo not drawn)	/	?	18µM*	?	12µM*
